For 20 molecules, binding signal results are on record in PMC8136818, “Evolving origin-of-transfer sequences on staphylococcal conjugative and mobilizable plasmids—who’s mimicking whom?”.

The labels stand for the following.
T1: SmpO49 (Staphylococcus aureus plasmid pWBG749, UniProt UPI0001BEA96A 1-84)
T1 sequence: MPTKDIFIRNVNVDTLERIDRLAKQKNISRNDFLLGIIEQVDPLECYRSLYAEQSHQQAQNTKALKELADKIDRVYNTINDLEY

T2: SmpOSep (Staphylococcus epidermidis VCU120)
T2 chain: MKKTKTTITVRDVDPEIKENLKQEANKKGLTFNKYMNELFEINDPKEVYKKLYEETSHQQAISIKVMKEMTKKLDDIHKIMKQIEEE

T3: SmpO45 (Staphylococcus aureus plasmid pWBG745, UniProt UPI0001BEA8D3 1-84)
T3 sequence: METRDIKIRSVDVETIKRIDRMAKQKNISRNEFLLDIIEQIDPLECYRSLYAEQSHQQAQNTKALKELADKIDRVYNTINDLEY

T4: SmpOUNa (plasmid pC02)
T4 chain: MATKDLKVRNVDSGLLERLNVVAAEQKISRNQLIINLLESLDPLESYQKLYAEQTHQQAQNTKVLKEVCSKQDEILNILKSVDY

T5: SmpO408 (Staphylococcus aureus M0408)
T5 chain: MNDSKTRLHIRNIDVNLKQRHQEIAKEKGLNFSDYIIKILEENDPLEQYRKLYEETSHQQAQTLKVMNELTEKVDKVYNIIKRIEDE

T6: SmpO49-F7K (Staphylococcus aureus plasmid pWBG749, UniProt UPI0001BEA96A 1-84, F7K)
T6 sequence: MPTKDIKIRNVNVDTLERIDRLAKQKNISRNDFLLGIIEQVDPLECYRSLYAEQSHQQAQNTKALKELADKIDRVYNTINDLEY

B1: ossA49 (dsDNA)
DNA 1: TTTATGATATCACTAT
DNA 2: ATAGTGATATCATAAA
B2: OT45.4 (dsDNA)
DNA 1: TTTATTGTGGGGTCACTTTAAATTCTTTAA
DNA 2: TTAAAGAATTTAAAGTGACCCCACAATAAA
B3: ossA45-1 (dsDNA)
DNA 1: TTTGTGGGGTCACTTT
DNA 2: AAAGTGACCCCACAAA
B4: ossA49-5 (dsDNA)
DNA 1: TTTAAGATATCACTAT
DNA 2: ATAGTGATATCTTAAA
B5: OT45.9 (dsDNA)
DNA 1: TTGCCAGCCACCCCATAAAATATGGGGTCA
DNA 2: TGACCCCATATTTTATGGGGTGGCTGGCAA
B6: ossA45-12 (dsDNA)
DNA 1: ATTGTGGGGTCTCTTT
DNA 2: AAAGAGACCCCACAAT
B7: ossA45-4 (dsDNA)
DNA 1: ATTCTGGGGTCACTTT
DNA 2: AAAGTGACCCCAGAAT
B8: ossA49-16 (dsDNA)
DNA 1: TTTATGATATCACTAA
DNA 2: TTAGTGATATCATAAA
B9: ossBUNa (dsDNA)
DNA 1: AAAATGGGTACATATT
DNA 2: AATATGTACCCATTTT
B10: OTUNa For/Rev_14 (dsDNA)
DNA 1: TTGAAATATCTGGCTTCGCCAGATTACCCA
DNA 2: TGGGTAATCTGGCGAAGCCAGATATTTCAA
B11: OT45.3 (dsDNA)
DNA 1: GACACTATAGTTTATTGTGGGGTCACTTTA
DNA 2: TAAAGTGACCCCACAATAAACTATAGTGTC
B12: ossA49-12 (dsDNA)
DNA 1: TTTATGATATCTCTAT
DNA 2: ATAGAGATATCATAAA
B13: ossA45 (dsDNA)
DNA 1: ATTGTGGGGTCACTTT
DNA 2: AAAGTGACCCCACAAT
B14: OT45.10 (dsDNA)
DNA 1: CCCCATAAAATATGGGGTCATATTTCCCTT
DNA 2: AAGGGAAATATGACCCCATATTTTATGGGG
B15: ossAUNa (dsDNA)
DNA 1: GTGACCCCCATAAGAT
DNA 2: ATCTTATGGGGGTCAC
B16: ossA45-3 (dsDNA)
DNA 1: ATAGTGGGGTCACTTT
DNA 2: AAAGTGACCCCACTAT
B17: ossA45-2 (dsDNA)
DNA 1: AATGTGGGGTCACTTT
DNA 2: AAAGTGACCCCACATT
B18: ossA49-3 (dsDNA)
DNA 1: TTAATGATATCACTAT
DNA 2: ATAGTGATATCATTAA
B19: ossA45-5 (dsDNA)
DNA 1: ATTGAGGGGTCACTTT
DNA 2: AAAGTGACCCCTCAAT
B20: ossA49-14 (dsDNA)
DNA 1: TTTATGATATCACAAT
DNA 2: ATTGTGATATCATAAA

In one assay the target is T1, SmpO49. Description: SPR (ReDCaT); 150 mM NaCl; 10 mM HEPES, 3 mM EDTA, 0.05% Tween 20, NaCl 150 mM (SmpO49 screens), 300 mM (SmpO45, SmpO408, SmpOUNa screens) or 250 mM (Table S4); pH and temperature not stated; protein 1 uM; high values mean tight binding. Conditions: protein: recombinant; tags: His6-TEV, cleaved; chain copies: 4. A digest of the protocol:
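Tag-cleaved protein, expressed in E. coli BL21(DE3)pLysS and purified by nickel-affinity and size-exclusion chromatography, was screened on a Biacore T200 SA chip by reusable DNA capture. OriT oligonucleotides were captured at 1 μM on Fc2, with a control linker on Fc1. Protein at 1 μM was injected at 30 μl/min (60 s contact, 60 s dissociation) in 10 mM HEPES, 150 mM NaCl, 3 mM EDTA, 0.05% Tween 20. DNA binding is reported as %Rmax.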
Take B1: the binding signal came to 26 ± 1.13 %Rmax. Same read-out and setting: the value for B4 was 6.94 ± 0.948 %Rmax. As for B8, the binding signal was 24.8 ± 1.07 %Rmax. Same read-out and setting: the value for B12 was 5.13 ± 0.452 %Rmax; that for B18 was 26.8 ± 1.8 %Rmax. Turning to B20, the binding signal is 24.9 ± 1.06 %Rmax.

The target of another assay is T2, SmpOSep. Description: SPR (ReDCaT); 250 mM NaCl; 10 mM HEPES, 3 mM EDTA, 0.05% Tween 20, NaCl 150 mM (SmpO49 screens), 300 mM (SmpO45, SmpO408, SmpOUNa screens) or 250 mM (Table S4); pH and temperature not stated; protein 1 uM; high values mean tight binding. As to conditions: protein: recombinant; tags: His6-TEV, cleaved; chain copies: 4.
For B1, the binding signal stood at 1.2 %Rmax. For B9, the binding signal is 1.5 %Rmax. On to B13, for which the binding signal is 2.9 %Rmax.

In a further assay the target is T3, SmpO45. Nature of the assay: SPR (ReDCaT); 300 mM NaCl; 10 mM HEPES, 3 mM EDTA, 0.05% Tween 20, NaCl 150 mM (SmpO49 screens), 300 mM (SmpO45, SmpO408, SmpOUNa screens) or 250 mM (Table S4); pH and temperature not stated; protein 1 uM; high values mean tight binding. Conditions: protein: recombinant; tags: His6-TEV, cleaved; chain copies: 4. The method in brief: (§1)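 Tag-cleaved protein, expressed in E. coli BL21(DE3)pLysS and purified by nickel-affinity and size-exclusion chromatography, was screened on a Biacore T200 SA chip by reusable DNA capture. OriT oligonucleotides were captured at 1 μM on Fc2, with a control linker on Fc1. Protein at 1 μM was injected at 30 μl/min (60 s contact, 60 s dissociation) in 10 mM HEPES, 300 mM NaCl, 3 mM EDTA, 0.05% Tween 20. DNA binding is reported as %Rmax.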
With B2, the binding signal worked out at 29.4 ± 1.33 %Rmax. B3: the binding signal worked out at 42.58 ± 0.128 %Rmax. Same read-out and setting: the value for B5 was 0.769 ± 0.108 %Rmax. Same read-out and setting: the value for B6 was 7.81 ± 0.57 %Rmax; that for B7 was 33.4 ± 0.753 %Rmax; that for B11 was 29.5 ± 1.43 %Rmax. Same read-out and setting: the figure for B13 is 36.5 ± 3.64 %Rmax; for B14 it is 31.8 ± 2.19 %Rmax; for B16 it is 31.73 ± 0.268 %Rmax. Regarding B17, the binding signal is 32.56 ± 0.0519 %Rmax. For the molecule B19, the binding signal was determined as 13.5 ± 0.663 %Rmax.

Another assay concerns the target T3, SmpO45. Description: SPR (ReDCaT); 250 mM NaCl; 10 mM HEPES, 3 mM EDTA, 0.05% Tween 20, NaCl 150 mM (SmpO49 screens), 300 mM (SmpO45, SmpO408, SmpOUNa screens) or 250 mM (Table S4); pH and temperature not stated; protein 1 uM; high values mean tight binding. As to conditions: protein: recombinant; tags: His6-TEV, cleaved; chain copies: 4.
For B9, the binding signal was 0.8 %Rmax. Consider B13, for which the binding signal is 37.5 %Rmax. On the same count and under the same terms, the figure for B15 is 1.6 %Rmax.

Another assay has as its target T4, SmpOUNa. Description: SPR (ReDCaT); 300 mM NaCl; 10 mM HEPES, 3 mM EDTA, 0.05% Tween 20, NaCl 150 mM (SmpO49 screens), 300 mM (SmpO45, SmpO408, SmpOUNa screens) or 250 mM (Table S4); pH and temperature not stated; protein 1 uM; high values mean tight binding. Conditions: protein: recombinant; tags: His6-TEV, cleaved; chain copies: 4. The method in brief:
as §1
Regarding B10, the binding signal amounted to 1.29 ± 0.0865 %Rmax.

Another assay concerns the target T4, SmpOUNa. Description: SPR (ReDCaT); 250 mM NaCl; 10 mM HEPES, 3 mM EDTA, 0.05% Tween 20, NaCl 150 mM (SmpO49 screens), 300 mM (SmpO45, SmpO408, SmpOUNa screens) or 250 mM (Table S4); pH and temperature not stated; protein 1 uM; high values mean tight binding. As to conditions: protein: recombinant; tags: His6-TEV, cleaved; chain copies: 4.
On to B13, for which the binding signal was determined as 7.1 %Rmax. Same read-out and setting: the figure for B15 is 12.4 %Rmax.

The next assay has as its target T5, SmpO408. Described as above. As to conditions: protein: recombinant; tags: His6-TEV, cleaved; chain copies: 4.
B13: the binding signal amounted to 10.7 %Rmax. On the same count and under the same terms, the value for B15 was 2.9 %Rmax.

The next assay deals with T6, SmpO49-F7K. The assay is described as above. As to conditions: protein: recombinant; tags: His6-TEV, cleaved; chain copies: 4.
Consider B13, for which the binding signal is 31.3 %Rmax.

Regarding B15, the binding signal was determined as 3.5 %Rmax.
